Laboratory results published in PubChem BioAssay.

Biological target: Torsin-1A (Homo sapiens) (UniProt O14656)
Experiment: small-molecule binders of mutant TOR1A in lysate, primary screen, cell lysate, small-molecule microarray, COS7 lysate, 635/667 nm fluorescence (AID 1150);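 also: score pools 667 nm emission and signal to noise measuring lysate protein binding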
Details: COS7 hTOR1A mutant lysate, 635 nm fluorescence, higher = more signal

Chain of Torsin-1A (Homo sapiens) (O14656 whole entry, looked up): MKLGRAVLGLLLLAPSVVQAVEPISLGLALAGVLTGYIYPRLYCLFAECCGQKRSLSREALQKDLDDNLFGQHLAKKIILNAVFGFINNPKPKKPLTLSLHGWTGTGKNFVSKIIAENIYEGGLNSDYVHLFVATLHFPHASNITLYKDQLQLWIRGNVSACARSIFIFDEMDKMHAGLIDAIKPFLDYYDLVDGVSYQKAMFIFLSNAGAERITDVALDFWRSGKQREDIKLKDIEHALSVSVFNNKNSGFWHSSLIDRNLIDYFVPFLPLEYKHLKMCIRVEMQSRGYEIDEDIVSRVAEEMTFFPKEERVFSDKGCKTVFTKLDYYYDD

Row | Structure (SMILES) | composite z-score
1 | COc1ccc(C(=O)Nc2ccc(CN3C(=O)[C@@]4(O[C@@H](CCn5cc([C@H](O)c6ccccc6)nn5)[C@H]([Si](C)(C)c5ccc(OC)cc5)[C@H]4C)c4ccccc43)cc2)cc1 | 0.163
2 | O=C1c2ccccc2[C@@]2(Cc3ccccc3N(CCN3CCOCC3)C2=O)[C@H](c2ccc(CO)cc2)N1Cc1ccccc1 | 0.456
3 | CC[C@@H]1C=C(C(=O)O)[C@H](c2ccco2)N1S(=O)(=O)c1ccc(C)cc1 | 0.222
4 | O=C1OCCC/C=C\[C@H]2OC34C=CCN(CCN5CCOCC5)C(=O)[C@H]3N(CCCO)C(=O)[C@@H]4C12 (stereo partly specified) | 1.01
5 | COC(=O)[C@@]1(Cc2ccccc2)[C@H]2c3cc(C(=O)N4CCCC4)n(Cc4nc5ccccc5[nH]4)c3C[C@H]2CN1C(=O)c1ccccc1 | 1.24
6 | CC(C)c1ccc(NN2C(C(O)C(c3ccccc3)c3ccccc3)C=CC3C(=O)N(c4ccccc4)C(=O)C32)cc1 (stereo unspecified) | 0.936
7 | C#CCN(Cc1ccccc1Br)C(/C=C/c1ccccc1)CO (stereo unspecified) | -0.653
8 | O=C1C2C=CC(C(O)c3c(F)cccc3Cl)N(Nc3ccccc3)C2C(=O)N1c1ccccc1 (stereo unspecified) | 0.836
9 | NC(=O)[C@@H]1[C@H]2C(=O)O[C@H](c3ccccc3)[C@H](c3ccccc3)N2[C@H](c2ccc(O)cc2)[C@@]12C(=O)Nc1ccc(C#CC3(O)CCCCCC3)cc12 | 1.1
10 | CCOC(=O)C[C@H]1[C@H](OC(=O)Cc2ccc3c(c2)OCO3)[C@@H](NC(=O)c2ccc3ccccc3c2)c2cc(OCCCO)ccc2N1C(=O)c1ccccc1 | 0.458
11 | CN(C)C(=O)[C@]1(Cc2ccccc2N=[N+]=[N-])N=C(c2ccc(OCCCO)cc2)O[C@@H]1c1ccccc1 | 0.902
12 | COC(=O)c1c(CC[C@@H](CO)NC(=O)N[C@@H](C)Cn2cc(C3(O)CCCCC3)nn2)oc(C(C)=O)c1C(=O)OC | 0.91
13 | O=C1C2C=CC(C(O)c3ccc(F)cc3)N(Nc3ccccc3F)C2C(=O)N1c1ccccc1 (stereo unspecified) | 0.845
14 | O=C(c1ccccc1)N1Cc2ccccc2[C@@H]2OC(c3ccc(OCCCO)cc3)=N[C@]2(Cc2ccccc2)C1=O | 0.423
15 | C=C(COC)/C(=C/C[C@H](OC(=O)c1ccncc1)c1ccc(OCCO)cc1)c1cnc2ccccc2c1 | 0.953
16 | COCCOC(=O)N1C(=O)[C@@]2(c3cc(C#CCNC(N)=O)ccc31)[C@H](C(=O)NC[C@H](O)c1ccccc1)[C@H]1C(=O)O[C@H](c3ccccc3)[C@H](c3ccccc3)N1[C@@H]2c1ccccc1OCCO | 0.593
17 | COc1ccc([C@H]2C[C@H]3C(Br)=C[C@@H]2C(=O)[C@]32CO2)cc1 | -0.12
18 | C=CCOC(=O)[C@@H]1[C@H]2C(=O)O[C@H](c3ccccc3)[C@H](c3ccccc3)N2[C@H](c2ccc(OCCOC(=O)[C@@H]3C[C@@H]4C(=O)N[C@@H](Cc5ccccc5)C(=O)N4[C@@H]3c3ccc(O)cc3)cc2)[C@@]12C(=O)Nc1ccc(I)cc12 | 0.38
19 | O=C1OCC=C[C@H]2OC34C=CCN(c5ccc6ccccc6c5)C(=O)[C@H]3N(CCCCCCO)C(=O)[C@@H]4[C@@H]12 (stereo partly specified) | -1.69
20 | [N-]=[N+]=Nc1ccccc1C[C@]1(C(N)=O)N=C(c2ccc(OCCCO)cc2)O[C@H]1c1ccccc1 | -0.0736
21 | O=C1OCCC/C=C\[C@H]2OC34C=CCN(Cn5nnc6ccccc65)C(=O)[C@H]3N(CCO)C(=O)[C@@H]4C12 (stereo partly specified) | -1.23
22 | COc1cc2c(cc1OC)CN(C(=O)[C@H]1[C@@H]3C(=O)O[C@@H](c4ccccc4)[C@@H](c4ccccc4)N3[C@@H](c3ccc(O)cc3)[C@]13C(=O)Nc1ccc(C#CC4=CCCCC4)cc13)CC2 | 0.454
23 | Cc1ccc(S[C@]2(C(=O)NCC(C)C)CC(=O)N(Cc3cc(C(F)(F)F)cc(C(F)(F)F)c3)[C@@H]2c2ccc(CO)cc2I)cc1 | -0.913
24 | CCCC[C@@H]1C[C@H]1[C@@H](NC(=O)c1ccco1)c1ccc(C(=O)OC)cc1 | -0.319
25 | O=C1O[C@H](c2ccccc2)[C@H](c2ccccc2)N2[C@H]1[C@@H](C(=O)O)[C@]1(C(=O)Nc3ccc(C#CC4=CCCCC4)cc31)[C@H]2c1ccccc1OCCO | 0.516
26 | CC(=O)N1Cc2ccccc2C[C@@]2(COC(c3ccc(OCCCO)cc3)=N2)C1=O | 0.997
